According to ChEMBL document CHEMBL1157539, “Thousands of chemical starting points for antimalarial lead identification” (Nature, 2010):

Columns and labels:
Format in all cases: functional
[1] = test system: Plasmodium falciparum; experiment: GSK_TCMDC: Inhibition of Plasmodium falciparum 3D7 in whole red blood cells, using parasite LDH activity as an index of growth. Test compounds present at 2uM
[2] = test system: Plasmodium falciparum; experiment: GSK_TCMDC: Inhibition of Plasmodium falciparum Dd2 in whole red blood cells, using parasite LDH activity as an index of growth. Test compounds present at 2uM
[3] = test system: HepG2; experiment: GSK_TCMDC: Percent inhibition of human HepG2 cell line. Test compounds present at 10uM.

SMILES | Inhibition [1] | Inhibition [2] | Inhibition [3]
Cc1ccnc2nc(C(=O)Nc3cc(Cl)ccc3N3CCOCC3)nn12 | 84% | 63% | 0%
COc1cc(NCCCNCc2cn(Cc3cc(Br)cc(Br)c3)c3ccccc23)nc2ccccc12 | 100% | 85% | 99%
Cc1noc(=O)c2ccc(NC(=O)C(O)(CSc3ccccc3)CC(C)C)cc12 (centres undefined) | 99% | 89% | 0%
CN1CCCN(Cc2ccc(-c3cccc(NC(=O)c4cccc(C#N)c4)c3)cc2)CC1.O=C(O)C(F)(F)F | 100% | 64% | 17%
COc1ccc(C2CC(c3cccs3)=NN2C(=O)COc2cccc3c2CCCC3O)cc1OC (centres undefined) | 93% | 62% | 5%
Cl.N=C(NCCCc1ccccc1)c1cccc(C(=N)NCCCc2ccccc2)n1 | 98% | 0% | 44%
Cc1[nH]cnc1Cc1ccc2c(c1O)c1ccccc1n2C | 90% | 16% | 9%
CCc1nonc1NC(=O)c1oc2c(C)c(C)ccc2c1C | 89% | 64% | 1%
Cl.N=C(N)c1cc(Cl)cc(NC(=O)Nc2cc(Cl)cc(C(=N)N)c2)c1 | 92% | 92% | 4%
N#Cc1ccc2[nH]cc(CN3CCC4(CC3)CN(CCNCc3ccccc3)C(=O)CO4)c2c1.O=C(O)C(F)(F)F | 98% | 0% | 0%
O=C(Nc1ccc(Cl)cc1Cl)NC1CCN(CCCCCNC(=O)C2CC2c2ccc(Cl)c(Cl)c2)CC1 (centres undefined) | 100% | 30% | 67%
O=C(NCC1CCC(C(=O)O)CC1)c1ccc(/C=C/C(=O)N2CCc3ccccc3C2c2ccc3c(c2)OCO3)cc1 (centres undefined) | 91% | 17% | 66%
CS(=O)(=O)c1ccc(Nc2ncc(-c3ccc(S(C)(=O)=O)cc3)c(OCC(F)(F)F)n2)cc1 | 97% | 98% | 0%
Cc1ncccc1C(=O)Nc1ccc(-c2cccc(-c3nc4cccc(C)c4[nH]3)c2)cc1 | 95% | 31% | 6%
N=C1NC(c2ccccc2)(c2ccccc2)C(=O)N1CC=Cc1ccccc1.O=C(O)C(F)(F)F | 98% | 70% | 23%
O=C(N[C@H]1CCN(CCc2ccc(O[C@H]3CCNC3)c(Br)c2)C1)c1ccc(Cl)c(Cl)c1.O=C(O)C(F)(F)F | 100% | 0% | 28%
Br.CC(C)(C)c1ccc(Cn2c(=N)n(CC(=O)c3ccc(-c4ccccc4)cc3)c3ccccc32)cc1 | 98% | 50% | 63%
O=C(O)C(F)(F)F.c1cc(-c2ccc(CNCc3ccsc3)cc2)cc(-c2nc3ccccc3[nH]2)c1 | 100% | 82% | 46%
CC(=O)Nc1cccc(C(=O)Nc2cccc(-c3cccc(-c4nc5cc(F)ccc5[nH]4)c3)c2)c1 | 100% | 44% | 51%
CCCCNc1nc(NCCCC)c2c(C)c(Cc3ccccc3)c(NCCCC)nc2n1.Cl | 95% | 84% | 69%
Cl.Cn1c(=N)n(CC(=O)N2CCc3ccc(Cl)cc3C2Cc2ccc(Cl)c(Cl)c2)c2ccccc21 (centres undefined) | 100% | 52% | 99%
CC(C)c1ccc(NC(=O)c2ccc(CN3CCCN(Cc4cccc(Cl)c4)CC3)cc2)cc1.O=C(O)C(F)(F)F | 90% | 12% | 45%
Cn1ncc2ccc(Nc3nccc(-c4ccc5c(c4)c(N)nn5C)n3)cc21 | 99% | 96% | 48%
O=C(O)C(F)(F)F.c1cc(CNCCc2ccncc2)cc(-c2ccc(-c3nc4ccccc4[nH]3)s2)c1 | 100% | 97% | 1%
Cc1cccc2nc(-c3cccc(-c4ccc(NC(=O)C(=O)c5cccn5C)cc4)c3)[nH]c12 | 100% | 46% | 45%
COC(=O)C(C)NCC(=O)c1ccccc1.Cl (centres undefined) | 97% | 23% | 5%
O=C(O)C(F)(F)F.c1ccc(-n2ncc(CNCc3ccc(-c4ccc(-c5nc6ccccc6[nH]5)s4)cc3)n2)cc1 | 93% | 46% | 27%
Nc1ccc2[nH]cc(C3CCN(CC4CCC(NC(=O)/C=C/c5ccccc5Cl)CC4)CC3)c2n1 (centres undefined) | 100% | 45% | 7%
